For 3 molecules, AC50 and outcome results are on record in PubChem BioAssay (EPA / NIEHS).

SMILES strings stand for the structures. The source made the active and inactive calls. How the source made its calls: active means hit-call score of the fitted dose curve at least 0.9, where 1 is the maximum; inactive means score below 0.9.

Common to all, as to conditions: mRNA level, 48 h; actives raise or lower the signal
Read-out in assay [1]: Cytochrome P450 7A1 (Homo sapiens) (UniProt P22680)
The assay is described as follows: LTEA_HepaRG_CYP7A1: Life Technologies and Expression Analysis (LTEA) Assay for Cytochrome P450 7A1 (CYP7A1) using HepaRG (AID 2283496). A digest of the protocol: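 HepaRG cells plated 48 h, then switched to serum-free induction medium and exposed in duplicate for 48 h to 8-point half-log series from 100 uM in 0.5% DMSO. CYP7A1 mRNA by qRT-PCR (TaqMan), normalized to ACTB/GAPDH/POLR2A; bidirectional fit versus DMSO.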

Read-out in assay [2]: Glutathione S-Transferase (GSTA2), GSTA2 (gene 2939)
The assay is described as follows: LTEA_HepaRG_GSTA2: Life Technologies and Expression Analysis (LTEA) Assay for Glutathione S-Transferase (GSTA2) using HepaRG (AID 2283497). The gist of the method:
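Human HepaRG cells, plated 48 h, then exposed in serum-free induction medium for 48 h to eight half-log concentrations up to 100 uM in 0.5% DMSO, duplicate. GSTA2 mRNA by qRT-PCR, normalized to ACTB/GAPDH/POLR2A; bidirectional fit versus DMSO.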

Read-out in assay [3]: growth arrest and DNA damage 45 (GADD45G), GADD45G (gene 10912)
Nature of the assay: LTEA_HepaRG_GADD45G: Life Technologies and Expression Analysis (LTEA) Assay for growth arrest and DNA damage 45 (GADD45G) using HepaRG (AID 2283499). The gist of the method: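 Differentiated human HepaRG cells in serum-free induction medium were exposed for 48 h to 8 half-log concentrations up to 100 uM in 0.5% DMSO, in duplicate. GADD45G mRNA was measured by TaqMan qRT-PCR, normalised to ACTB, GAPDH and POLR2A, and fitted bidirectionally against DMSO.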

Read-out in assay [4]: Glutamate-cysteine ligase regulatory (GCLM), GCLM (gene 2730)
Nature of the assay: LTEA_HepaRG_GCLM: Life Technologies and Expression Analysis (LTEA) Assay for Glutamate-cysteine ligase regulatory (GCLM) using HepaRG (AID 2283500). A digest of the protocol: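 Differentiated HepaRG cells exposed 48 h in serum-free induction medium to eight half-log concentrations up to 100 uM (0.5% DMSO). GCLM mRNA by TaqMan qRT-PCR, normalized to ACTB, GAPDH and POLR2A; bidirectional fit versus DMSO.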

Read-out in assay [5]: Glutathione S-transferase M3 (GSTM3), GSTM3 (gene 2947)
The assay is described as follows: LTEA_HepaRG_GSTM3: Life Technologies and Expression Analysis (LTEA) Assay for Glutathione S-transferase M3 (GSTM3) using HepaRG (AID 2283501). The gist of the method:
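Differentiated HepaRG cells in serum-free induction medium were exposed in duplicate for 48 h to 8 half-log concentrations up to 100 uM in 0.5% DMSO. GSTM3 mRNA was measured by TaqMan qRT-PCR, normalized to ACTB/GAPDH/POLR2A, and fitted bidirectionally versus DMSO.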

Read-out in assay [6]: Heat shock 70 kDa protein 1 (HSPA1A), gene 3303
Nature of the assay: LTEA_HepaRG_HSPA1A: Life Technologies and Expression Analysis (LTEA) Assay for Heat shock 70 kDa protein 1 (HSPA1A) using HepaRG (AID 2283502). The gist of the method:
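Human HepaRG cells in serum-free induction medium were exposed in duplicate for 48 h to 8 half-log concentrations, highest 100 uM, in 0.5% DMSO. HSPA1A mRNA read by TaqMan qRT-PCR, normalized to ACTB, GAPDH, POLR2A, fitted bidirectionally against DMSO.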

Read-out in assay [7]: Hypoxia-inducible factor 1-alpha (Homo sapiens) (UniProt Q16665)
Nature of the assay: LTEA_HepaRG_HIF1A: Life Technologies and Expression Analysis (LTEA) Assay for Hypoxia-inducible factor 1 (HIF1A) Trancription factor using HepaRG (AID 2283503). A digest of the protocol:
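Differentiated HepaRG cells in serum-free induction medium exposed 48 h, in duplicate, to 8-point half-log series from 100 uM in 0.5% DMSO. HIF1A mRNA measured by TaqMan qRT-PCR, normalized to ACTB/GAPDH/POLR2A, fitted bidirectionally versus DMSO.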

Read-out in assay [8]: 3-Hydroxy-3-Methylglutaryl-CoA Synthase 2 (HMGCS2), HMGCS2 (gene 3158)
The assay is described as follows: LTEA_HepaRG_HMGCS2: Life Technologies and Expression Analysis (LTEA) Assay for 3-Hydroxy-3-Methylglutaryl-CoA Synthase 2 (HMGCS2) using HepaRG (AID 2283504). A digest of the protocol:
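Differentiated human HepaRG cells were exposed in duplicate for 48 h in serum-free induction medium to eight concentrations (top 100 uM, half-log steps, 0.5% DMSO). HMGCS2 mRNA was quantified by TaqMan qRT-PCR, normalised to ACTB, GAPDH and POLR2A, then fitted bidirectionally against DMSO.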

Read-out in a further assay: HGF (gene 3082)
The assay is described as follows: LTEA_HepaRG_HGF: Life Technologies and Expression Analysis (LTEA) Assay for Hepatocyte Growth Facto (HGF) using HepaRG (AID 2283505). A digest of the protocol: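 Differentiated human HepaRG cells in serum-free induction medium were exposed in duplicate for 48 h to eight concentrations (top 100 uM, half-log steps, 0.5% DMSO). HGF mRNA was quantified by qRT-PCR, normalized to ACTB, GAPDH and POLR2A.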

Read-out in assay [9]: Insulin Like Growth Factor 1 (IGF1), IGF1 (gene 3479)
The assay is described as follows: LTEA_HepaRG_IGF1: Life Technologies and Expression Analysis (LTEA) Assay for Insulin Like Growth Factor 1 (IGF1) using HepaRG (AID 2283506). A digest of the protocol:
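Differentiated HepaRG cells in serum-free induction medium, exposed 48 h in duplicate to 8 half-log concentrations up to 100 uM in 0.5% DMSO. IGF1 mRNA by Fluidigm qRT-PCR, normalised to ACTB, GAPDH and POLR2A.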

Read-out in assay [10]: Intercellular Adhesion Molecule 1 (ICAM1), ICAM1 (gene 3383)
Nature of the assay: LTEA_HepaRG_ICAM1: Life Technologies and Expression Analysis (LTEA) Assay for Intercellular Adhesion Molecule 1 (ICAM1) using HepaRG (AID 2283507). The gist of the method: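 Differentiated HepaRG cells in serum-free induction medium were exposed in duplicate for 48 h to eight half-log concentrations up to 100 uM in 0.5% DMSO. Transcript levels were measured by qRT-PCR normalized to ACTB, GAPDH and POLR2A; bidirectional fits relative to DMSO.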

Read-out in assay [11]: Insulin-like growth factor-binding protein 1 (IGFBP1), IGFBP1 (gene 3484)
Nature of the assay: LTEA_HepaRG_IGFBP1: Life Technologies and Expression Analysis (LTEA) Assay for Insulin-like growth factor-binding protein 1 (IGFBP1) using HepaRG (AID 2283508). A digest of the protocol:
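Differentiated human HepaRG cells in serum-free induction medium were exposed in duplicate for 48 h to eight concentrations, top 100 uM with half-log dilutions, in 0.5% DMSO. Transcript levels came from qRT-PCR normalised to ACTB, GAPDH and POLR2A, fitted bidirectionally against DMSO.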

Read-out in assay [12]: Interleukin 6 (IL6), IL6 (gene 3569)
The assay is described as follows: LTEA_HepaRG_IL6: Life Technologies and Expression Analysis (LTEA) Assay for Interleukin 6 (IL6) using HepaRG (AID 2283509). A digest of the protocol:
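Differentiated human HepaRG cells, plated 48 h then switched to serum-free induction medium, were exposed in duplicate for 48 h to eight half-log concentrations up to 100 uM in 0.5% DMSO. IL6 mRNA measured by qRT-PCR, normalized to ACTB/GAPDH/POLR2A.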

Read-out in assay [13]: Interleukin 6 Receptor (IL6R), IL6R (gene 3570)
Nature of the assay: LTEA_HepaRG_IL6R: Life Technologies and Expression Analysis (LTEA) Assay for Interleukin 6 Receptor (IL6R) using HepaRG (AID 2283510).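 On AC50: TaqMan qRT-PCR signal normalized to ACTB GAPDH and POLR2A housekeeping genes.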 The gist of the method:
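Differentiated HepaRG cells, plated 48 h, then exposed in duplicate for 48 h in serum-free induction medium to 8 half-log concentrations (top 100 uM, 0.5% DMSO). IL6R mRNA measured by TaqMan qRT-PCR, normalized to ACTB/GAPDH/POLR2A; bidirectional fit vs DMSO.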

Read-out in assay [14]: Potassium channel subfamily K member 1 (KCNK1), KCNK1 (gene 3775)
Nature of the assay: LTEA_HepaRG_KCNK1: Life Technologies and Expression Analysis (LTEA) Assay for Potassium channel subfamily K member 1 (KCNK1) using HepaRG (AID 2283511). A digest of the protocol: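 Differentiated human HepaRG cells in serum-free induction medium were exposed in duplicate for 48 h to 8 half-log concentrations up to 100 uM in 0.5% DMSO. KCNK1 mRNA was measured by TaqMan qRT-PCR, normalized to ACTB, GAPDH and POLR2A, and fitted bidirectionally versus DMSO.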

Read-out in assay [15]: Keratin 19 (KRT19), KRT19 (gene 3880)
Nature of the assay: LTEA_HepaRG_KRT19: Life Technologies and Expression Analysis (LTEA) Assay for Keratin 19 (KRT19) using HepaRG (AID 2283512). A digest of the protocol:
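Differentiated human HepaRG cells, plated 48 h, were exposed in duplicate for 48 h in serum-free induction medium to eight half-log concentrations up to 100 uM in 0.5% DMSO. KRT19 mRNA was quantified by qRT-PCR, normalized to ACTB, GAPDH and POLR2A, and fitted bidirectionally versus DMSO.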

Read-out in assay [16]: JUN Transcription Factor, JUN (gene 3725)
Nature of the assay: LTEA_HepaRG_JUN: Life Technologies and Expression Analysis (LTEA) Assay for JUN Transcription Factor using HepaRG (AID 2283513). A digest of the protocol: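 HepaRG cells, 48 h post-plating, exposed 48 h in serum-free induction medium to 8-point half-log series (top 100 uM, 0.5% DMSO), duplicate; mRNA by qRT-PCR (TaqMan, Fluidigm), normalized to ACTB/GAPDH/POLR2A; bidirectional fit vs DMSO.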

Read-out in assay [17]: Lipoprotein lipase (LPL), LPL (gene 4023)
Nature of the assay: LTEA_HepaRG_LPL: Life Technologies and Expression Analysis (LTEA) Assay for Lipoprotein lipase (LPL) using HepaRG (AID 2283515). A digest of the protocol:
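Differentiated human HepaRG cells in serum-free induction medium were exposed in duplicate for 48 h to eight half-log concentrations (top 100 uM) in 0.5% DMSO. LPL mRNA was quantified by TaqMan qRT-PCR, normalized to ACTB, GAPDH and POLR2A.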

Read-out in assay [18]: Lipase C (LIPC), LIPC (gene 3990)
Nature of the assay: LTEA_HepaRG_LIPC: Life Technologies and Expression Analysis (LTEA) Assay for Lipase C (LIPC) using HepaRG (AID 2283514). A digest of the protocol:
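Differentiated human HepaRG cells in serum-free induction medium were exposed in duplicate for 48 h to eight concentrations (top 100 uM, half-log steps, 0.5% DMSO). LIPC mRNA was quantified by TaqMan qRT-PCR, normalized to ACTB, GAPDH and POLR2A, with bidirectional fitting versus DMSO.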

Sequence of Hypoxia-inducible factor 1-alpha (Homo sapiens) (Q16665 whole entry, looked up): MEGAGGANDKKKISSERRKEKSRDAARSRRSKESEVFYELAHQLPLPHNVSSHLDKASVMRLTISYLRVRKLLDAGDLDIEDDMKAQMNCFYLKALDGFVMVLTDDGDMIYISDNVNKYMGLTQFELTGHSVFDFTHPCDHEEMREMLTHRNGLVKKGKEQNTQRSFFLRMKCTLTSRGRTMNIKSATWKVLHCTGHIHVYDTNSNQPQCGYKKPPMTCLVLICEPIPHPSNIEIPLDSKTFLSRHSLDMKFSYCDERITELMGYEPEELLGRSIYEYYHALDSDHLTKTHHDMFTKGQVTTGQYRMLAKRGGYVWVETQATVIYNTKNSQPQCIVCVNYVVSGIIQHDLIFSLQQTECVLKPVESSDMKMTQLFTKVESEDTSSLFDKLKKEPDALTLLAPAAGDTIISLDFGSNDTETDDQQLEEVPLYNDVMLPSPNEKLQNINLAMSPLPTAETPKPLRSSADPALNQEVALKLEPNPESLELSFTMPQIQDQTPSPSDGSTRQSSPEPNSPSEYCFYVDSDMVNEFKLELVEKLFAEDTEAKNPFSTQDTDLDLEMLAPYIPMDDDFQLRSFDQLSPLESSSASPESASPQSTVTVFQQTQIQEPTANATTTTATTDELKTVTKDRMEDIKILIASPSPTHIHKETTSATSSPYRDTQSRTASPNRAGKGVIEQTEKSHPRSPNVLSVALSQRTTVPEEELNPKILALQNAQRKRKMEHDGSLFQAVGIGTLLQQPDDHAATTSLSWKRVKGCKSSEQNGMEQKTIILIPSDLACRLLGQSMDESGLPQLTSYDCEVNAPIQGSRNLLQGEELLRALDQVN

One may read the AC50 as the midpoint of the concentration-response curve, whichever way the signal moves. In the case of `Nc1c(Cl)cc([N+](=O)[O-])cc1Cl`, the AC50 in assay [1] was 50 µM (active); in assay [2], 64.7 µM (active); in [3] it was 50 µM (active); in [5], 50 µM (active); in assay [6], 26.8 µM (active); in assay [7] it was 86.6 µM (active). Moreover, the AC50 is 50 µM (active) in assay [8]; 23.7 µM (active) in assay [11]; 28.2 µM (active) in assay [13]; 6.97 µM (active) in assay [15]; 15.5 µM (active) in assay [17]. For the same molecule, the molecule was classed as inactive (in [4]; in the assay with HGF (gene 3082); in assay [9]; in assay [10]; in assay [12]; in assay [14]). Moreover, the molecule was called inactive in assay [16].

`CC(C)[C@H](C(=O)O[C@H](C#N)c1cccc(Oc2ccccc2)c1)c1ccc(Cl)cc1`: the molecule was called inactive in [1], in assay [2], in assay [3], in [4], in assay [6] and in [7]. Moreover, the molecule was called inactive (in assay [8]; with HGF (gene 3082); in assay [10]; in assay [11]; in assay [12]; in assay [13]). Also, the molecule was classed as inactive in assay [14], in [15], in assay [16], in assay [18] and in assay [17]. For the same molecule, the AC50 in assay [9] is 50 µM (active).

For `CC[C@H](C)[C@H]1O[C@]2(C=C[C@@H]1C)C[C@@H]1C[C@@H](C/C=C(\C)[C@@H](O[C@H]3C[C@H](OC)[C@@H](O[C@H]4C[C@H](OC)[C@@H](NC)[C@H](C)O4)[C@H](C)O3)[C@@H](C)/C=C/C=C3\CO[C@@H]4[C@H](O)C(C)=C[C@@H](C(=O)O1)[C@]34O)O2`, the outcome (in [1]; in assay [4]; with HGF (gene 3082); in assay [15]; in assay [18]) was inactive. Moreover, the AC50 is 23.3 µM (active) in [2]; 2.78 µM (active) in [3]; 20.4 µM (active) in assay [6]; 74.3 µM (active) in assay [7]; 12.5 µM (active) in assay [8]; 27.7 µM (active) in assay [9]. Further, the AC50 was 28.9 µM (active) in assay [10]; 14.6 µM (active) in assay [11]; 21.3 µM (active) in [12]; 22.6 µM (active) in assay [13]; 22.5 µM (active) in assay [14]; 26.5 µM (active) in assay [16]. Further, the AC50 in assay [17] is 12.1 µM (active).
